# Screen size: about 370,000 compounds; about 3,300 (0.89%) were called active. The sample holds actives, similar compounds and a random draw of the others, so the mix is not that of the screen. Values without a mark were called inactive.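 How the source made its calls: active means activation above the mean of all tested compounds plus 3 SD, computed per campaign excluding outliers beyond control limits (cut at about 13% in these data); inactive means the rest.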
# Target: Kallikrein-7 (Homo sapiens) (UniProt P49862)
# Sequence (P49862 whole entry, looked up): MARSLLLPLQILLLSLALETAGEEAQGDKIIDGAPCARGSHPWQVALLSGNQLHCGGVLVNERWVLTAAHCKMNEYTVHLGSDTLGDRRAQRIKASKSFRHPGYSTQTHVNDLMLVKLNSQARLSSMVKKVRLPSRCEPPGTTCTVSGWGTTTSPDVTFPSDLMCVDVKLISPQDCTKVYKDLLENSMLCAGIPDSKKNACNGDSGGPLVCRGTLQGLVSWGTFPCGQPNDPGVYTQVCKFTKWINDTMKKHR
# Experiment: activation of human kallikrein-7 proenzyme – biochemical, fluorescence intensity, primary screen (AID 652039)
# Conditions: purified proKLK7, EDANS-DABCYL substrate fluorescence; at 7 µM; active compounds read high; 100% is mature enzyme control, 0% vehicle
row,SMILES,activation
1,CCOC(=O)C1=C(CC)OC(N)=C(C#N)C1c1ccc(F)cc1F (configuration not stated),-0.17%
2,Cc1c(OC(C)C(=O)N[C@@H](Cc2ccccc2)C(=O)O)ccc2c3c(c(=O)oc12)CCCC3 (some centres not stated),-18.9%
3,CCCCOCCCNC(=O)C[C@H]1C[C@@]2(C(=O)OC)C(=C[C@H](COCc3ccccc3)O[C@@H]2C)N(Cc2cccc3ccccc23)C1=O,-0.35%
4,CN(C)S(=O)(=O)c1cccc(C(=O)N/N=C\c2ccco2)c1,-0.04%
5,CC(C)Oc1ccc(CCc2nnc(SCC(=O)O)n2-c2ccccc2)cc1,0.35%
6,CC(C)(C)C(=O)Nc1cccc(-c2ccc[nH]2)n1,0.15%
7,CCN1CCCC1CNC(=O)c1ccc2c(c1)NC(=O)/C(=C\c1ccccc1F)S2 (configuration not stated),0.44%
8,Cc1nn(-c2ccccc2)c(C)c1NC(=O)COC(=O)c1cc(Cl)ccc1O,24.7% (active)
9,Cc1ccc(-c2c(N)nc3ncccn23)cc1,1.47%
10,O=C(c1cc(-c2ccco2)nc2ccccc12)N(Cc1nnc(-c2ccc(Cl)cc2)o1)C1CC1,-60.5%
11,Cc1ccc2cc(C#N)c(NCCNC(=S)NCCCN3CCOCC3)nc2c1,1.07%
12,O=C(Nc1ccccc1)N1CCN(Cc2nc3ccccc3c(=O)[nH]2)CC1,0.5%
13,C/C(N)=C(/C#N)C(=O)COC(=O)c1cc(-c2cccc(Br)c2)nc2ccccc12,0.31%
14,COc1cccc(NC(=O)CN(C)C(=O)c2ccccc2CCc2ccccc2)c1,0.07%
15,CC(=O)Nc1ccc(S(=O)(=O)Nc2ccc(-c3ccc4nnc(C)n4n3)cc2)cc1,0.05%
16,CCOC(=O)N1CCN(C(=O)C[C@H]2C[C@@]3(C(=O)OC)C(=C[C@H](C(C)(C)C)O[C@@H]3C)N(Cc3ccc(Cl)cc3Cl)C2=O)CC1,0.88%
17,Cc1cccc(OCCNC(=O)CSc2ccc(C(F)(F)F)cc2[N+](=O)[O-])c1,0.55%
18,COC(=O)c1cccc(Cn2ccc3ccc(-c4ccc5ccn(C(=O)C6CCCCC6)c5c4)cc32)c1,-4.23%
19,CN(C)Cc1c(O)ccc2occ(C(O)c3ccccc3)c12 (configuration not stated),-0.59%
20,C/C(=C\c1ccccc1)C1NC(=O)c2c(sc3c2CCCC3)N1 (configuration not stated),12.6% (active)
21,CN1[C@H](Cc2ccccc2)COc2cccc(N3CCSCC3)c2S1(=O)=O,0.48%
22,CNc1cncc(-c2cccc(C(=O)N3CCOCC3)c2)n1,49.4% (active)

row,SMILES,activation
1,CS(=O)(=O)N(CC(O)Cn1c2ccccc2c2ccccc21)c1cccc2ccccc12 (configuration not stated),-1.25%
2,CC(=O)Nc1ccc(-c2cn3cccnc3n2)cc1,64.7% (active)
3,C=C(C)C#CC(Cc1ccccc1)N(CC1CC1)/C(N)=N/C(=O)OCc1ccccc1 (configuration not stated),-0.43%
4,O=C(NCCCN1CCCC1=O)c1ccc(S(=O)(=O)Nc2ccccc2)cc1,-0.77%
5,Cc1cc2cc3n(c2nn1)N=C(Cl)CC3,24.3% (active)
6,COc1ccc(-n2c(SCC(=O)Nc3ccc(C)c(Cl)c3)nc3ccccc3c2=O)cc1,-0.5%
7,CCN1CCCC1CNC(=O)c1cc2cc(OC)c(OC)cc2[nH]1 (configuration not stated),17.5% (active)
8,O=C(NCCO)c1cccc(-c2cccc3nccn23)c1,1.32%
9,C#CCCN([C@H](C(=O)OC)C(C)C)S(=O)(=O)c1ccc(F)cc1Br,-0.16%
10,C=CCN1CN(S(=O)(=O)c2ccc(OC)cc2)c2nc3ccccc3nc21,2.35%
11,CN(C)c1ccc(NC(=O)NC2CCCCN(Cc3ccc(Cl)cc3)C2=O)cc1 (configuration not stated),0.67%
12,COC(=O)[C@@]12CCCCC3=C1N(CCC3)C(=O)[C@H]2CC(=O)NCc1cccc2ccccc12,0.65%
13,CCCOc1ccc(Oc2c(Cl)cnn(Cc3cccc4ccccc34)c2=O)cc1,0.98%
14,COCc1cc(=O)oc2cc(NS(=O)(=O)c3ccc(C)cc3)ccc12,15.2% (active)
15,COc1ccc2oc(=O)c(C(=O)N3CCCC3)cc2c1,21.5% (active)
16,COc1ccc(S(=O)(=O)N/N=C\c2ccc(OC)c(COc3ccc(C)cc3[N+](=O)[O-])c2)cc1,0.18%
17,COc1ccc(-c2cc(C(F)(F)F)nc(SCCC(=O)NCc3ccco3)n2)cc1,-0.49%
18,CCC(NC(=O)C1C2C=CC3(CN(Cc4ccccc4)C(=O)C13)O2)c1ccccc1 (configuration not stated),-0.29%
19,O=C(Nc1nncs1)c1cccc(S(=O)(=O)N2CCCCC2)c1,0.4%
20,CCOC(=O)[C@]12CCCC=C1N(CCCOC)C(=O)[C@@H]2CC(=O)N1CCOCC1,0.35%
21,c1cc(-c2ccc3[nH]ccc3c2)n2ccnc2c1,3.83%
22,C=CCN1[C@H](CC(C)C)COc2cccc(N3CCCC3)c2S1(=O)=O,0.16%

row,SMILES,activation
1,CCOc1ccc(NC(=O)COc2ccc(S(=O)(=O)N3CCCC3)cc2)cc1,0.16%
2,Cc1cc(NC(=O)CCN2CCN(Cc3ccccc3)CC2)ccc1Br,0.91%
3,Cn1cccc1C(=O)NC(=O)COC(=O)Cc1coc2ccc3ccccc3c12,-3.37%
4,NS(=O)(=O)c1ccc(NC(=O)/C=C/c2ccccc2Cl)cc1,3.16%
5,O=C1NC(c2cccc(Cl)c2)Nc2ccccc21 (configuration not stated),13.9% (active)
6,O=S1(=O)c2c(NCc3ccco3)cccc2Oc2ccccc2CN1Cc1cn(Cc2cccc(C(F)(F)F)c2)nn1,-9.73%
7,C=CCn1c(SCC(N)=O)nnc1-c1ccccc1OC,-0.28%
8,Cc1cc(=O)[nH]c(SCC(=O)Nc2ccc(Cl)cc2C)n1,-0.02%
9,COc1ccc(-c2cc3ccc(OCc4nn[nH]n4)cc3oc2=O)cc1,75.6% (active)
10,COc1ccc(N2CCN(CCNS(=O)(=O)c3ccc(C(C)(C)C)cc3)CC2)cc1,0.49%
11,CS(=O)(=O)Nc1ccc(C(=O)N2CCCC2)cc1,0.41%
12,CN(C)C(=O)c1nc2ccc(Cl)cn2c1CN1CCN(c2ncccn2)CC1,-1.33%
13,Cc1ccc(-n2nc(-c3ccco3)cc2C(=O)NCc2cccnc2)cc1,0.09%
14,C#Cc1cc(N2CCN(C(=O)c3ccoc3)CC2)n2nc(-c3cccc(Cl)c3)cc2n1,-41%
15,COC(=O)[C@]12C[C@H](CC(=O)NCCCN3CCCC3=O)C(=O)N(CCc3ccc(OC)c(OC)c3)C1=C[C@H](COCc1ccccc1)O[C@@H]2C,-0.02%
16,Nc1[nH]c(/C=C2/CCCCC2n2[nH]c(=O)n(-c3ccccc3)c2=O)c(Cc2ccccc2)[n+]1Cc1ccccc1 (configuration not stated),-0.08%
17,Nc1ccccc1-c1nc2ccncc2[nH]1,86.7% (active)
18,COCCCNC(=O)/C(C#N)=C/c1c(N2CCCCCC2)nc2ccccn2c1=O,8.31%
19,COc1ccccc1-n1c(C)nc2cc(C(=O)NCc3ccc4c(c3)OCO4)ccc21,0.53%
20,CC1CCCN(c2cccc3c2S(=O)(=O)N(Cc2ccc(F)cc2)[C@@H](C)[C@H](c2ccccc2)O3)C1 (some centres not stated),-0.65%
21,O=C(N1CCOCC1)N1CC[C@H]2[C@H](CCCN2Cc2ccc(F)cc2)C1,0.18%
22,CC(C)=NN1C(=O)c2ccccc2NC1(C)C,13% (active)

row,SMILES,activation
1,Cc1cc(C(=O)OCC(=O)N2C(C)CCCC2C)c2ccccc2n1 (configuration not stated),-1.23%
2,CCC(C)(C)NC(=O)C(c1ccccn1)N(C(=O)c1csnn1)c1ccccc1 (configuration not stated),0.19%
3,O=C1CCC2(CCC(c3ccc(Cl)cc3)CC2)N1CCO (configuration not stated),-0.69%
4,Cc1nc2ccc(C(=O)N3CCN(C(=O)C(C)(C)C)CC3)cc2n1C1CCCC1,-0.33%
5,COCC(C)OC(=O)c1c(N)n(CCCN2CCOCC2)c2nc3ccccc3nc12 (configuration not stated),16.3% (active)
6,CC1CCCN(C(=O)c2cc(-c3ccco3)nc3ccccc23)C1 (configuration not stated),38.3% (active)
7,CCOC(=O)[C@@]12CCC3=C1N(CCC3)C(=O)[C@H](CC(=O)N1CCN(C(=O)c3ccco3)CC1)C2,0.06%
8,CN(C(=O)c1ccccc1)c1nccnc1C#N,-0.08%
9,Cc1ccc2nc(-c3ccc(CN4CCC(n5cc(-c6ccccc6)[nH]c5=O)CC4)cc3)c(-c3ccccc3)nc2c1,-16.7%
10,COC(=O)[C@]12C[C@H](CC(=O)N3CCN(C(=O)C4CC4)CC3)C(=O)N(CCC3=CCCCC3)C1=C[C@H](C(C)C)O[C@@H]2C1CC1,0.25%
11,Cc1nc(SCC(=O)NC2CCCCC2C)c(C#N)c(C)c1C (configuration not stated),-0.08%
12,CC(=O)Nc1ccc(OC[C@@H](O)CN2CCC(C(O)(c3ccccc3)c3ccccc3)CC2)cc1,0.22%
13,CC1(C)Oc2ccc3ccc(=O)oc3c2/C(=C/NCCO)C1=O,0.36%
14,COc1ccc(-c2ccnc(SCC(=O)N3CCOCC3)n2)cc1,0.01%
15,CCOc1ccccc1C1C(C(=O)OC)=CN(C)C=C1C(=O)OC,46.1% (active)
16,COc1c(N2CCN(C(=S)Nc3ccccc3F)C(C)C2)c(F)cc2c(=O)c(C(=O)O)cn(C3CC3)c12 (configuration not stated),17.9% (active)
17,COC(=O)c1ccccc1Oc1c(F)c(F)nc(N2CCOCC2)c1F,0.34%
18,CCCn1nc2cc(C(=O)NCc3ccccc3)ccc2c1OCC,9.49%
19,COc1ccccc1C(=O)Nc1cccc(C(=O)N2CCOCC2)c1,0.2%
20,CC1(C)CC(=O)c2cc(OCC(=O)NCC3CCCO3)ccc2O1 (configuration not stated),54.2% (active)
21,Cc1c(C)c2c(OCC(=O)N[C@@H](C(=O)O)c3ccccc3)cc3c(c2oc1=O)CCC(C)(C)O3,39.6% (active)
